According to PubChem BioAssay (NCATS):
The source made the active and inactive calls. The call rests on the fitted dose curve.

How the values were obtained:
Assay in all cases: Confirmatory Screen for Target Class Profiling of Small Molecule Inhibitors of Methyltransferases (AID 1745852); on activity change, negative = inhibition: on the % scale 0 is the no-effect control and ±100 the full control effect
[1] = biological target: Catechol O-methyltransferase (Homo sapiens) (UniProt P21964); conditions: MTase-Glo luminescence, SAH detection, recombinant enzyme; measured here: COMT max response; stronger effect = lower value
[2] = biological target: Guanidinoacetate N-methyltransferase (Homo sapiens) (UniProt Q14353); conditions: MTase-Glo luminescence, SAH detection, recombinant enzyme; activity change, negative = inhibition: at 57.3 µM (top of the series) unless noted; series mostly up to 57.3 µM
[3] = biological target: Nicotinamide N-methyltransferase (Homo sapiens) (UniProt P40261); conditions: MTase-Glo luminescence, SAH detection, recombinant enzyme; measured here: NNMT max response; stronger effect = lower value
[4] = biological target: Phenylethanolamine N-methyltransferase (Homo sapiens) (UniProt P11086); conditions: MTase-Glo luminescence, SAH detection, recombinant enzyme; measured here: PNMT max response; stronger effect = lower value
Potency means the concentration at half of the fitted maximal effect.

Sequence of Nicotinamide N-methyltransferase (Homo sapiens) (P40261 whole entry, looked up): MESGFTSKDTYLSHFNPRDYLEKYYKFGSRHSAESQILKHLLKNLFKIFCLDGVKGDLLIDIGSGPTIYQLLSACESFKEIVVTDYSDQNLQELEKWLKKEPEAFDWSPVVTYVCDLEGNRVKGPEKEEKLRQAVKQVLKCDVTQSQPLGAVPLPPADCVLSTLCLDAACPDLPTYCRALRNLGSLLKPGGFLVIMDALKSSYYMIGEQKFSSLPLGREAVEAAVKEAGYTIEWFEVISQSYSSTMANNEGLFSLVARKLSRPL
Sequence of Catechol O-methyltransferase (Homo sapiens) (P21964 whole entry, looked up): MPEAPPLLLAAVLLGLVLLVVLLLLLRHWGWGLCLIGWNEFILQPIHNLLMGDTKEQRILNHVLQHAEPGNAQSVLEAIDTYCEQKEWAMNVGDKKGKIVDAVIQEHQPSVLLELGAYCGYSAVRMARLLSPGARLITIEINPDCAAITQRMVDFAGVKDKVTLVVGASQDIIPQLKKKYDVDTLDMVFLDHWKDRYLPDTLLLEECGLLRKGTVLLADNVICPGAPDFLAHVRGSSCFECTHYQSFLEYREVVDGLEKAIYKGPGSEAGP
Sequence of Phenylethanolamine N-methyltransferase (Homo sapiens) (P11086 whole entry, looked up): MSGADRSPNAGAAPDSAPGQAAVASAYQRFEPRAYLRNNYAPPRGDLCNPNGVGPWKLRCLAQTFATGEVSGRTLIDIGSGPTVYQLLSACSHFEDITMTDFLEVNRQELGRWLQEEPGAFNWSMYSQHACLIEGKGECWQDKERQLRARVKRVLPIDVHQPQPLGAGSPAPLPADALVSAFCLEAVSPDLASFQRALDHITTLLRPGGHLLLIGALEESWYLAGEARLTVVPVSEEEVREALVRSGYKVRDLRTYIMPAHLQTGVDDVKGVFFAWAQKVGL

Compound | activity [1] [%] | Potency [2] | activity [3] [%] | activity [4] [%] | activity change, negative = inhibition [2]
O=C(NCc1ccc2c(c1)OCO2)c1sc(=S)n2c1[nH]c(=O)c1ccc(Cl)cc12 | -88.3 | 24.1 µM (active) | -87.4 | -92.6 | –
O=C(O)c1ccc2c(c1)C1C=CCC1C(c1ccc(Cl)cc1)N2 (stereo not given) | -24.7 | 42.9 µM (active) | -22.4 | -23.3 | –
CC(C)c1nccn1CCCNc1nc(-c2ccncc2)nc2c1cnn2C | -28.8 | – | -20.9 | -44.2 | -15.2%
O=C1c2ccccc2C(=O)c2c1cccc2S(=O)(=O)Nc1ccc(Cl)cc1 | 0.0726 | – | -1.28 | -37 | -0.67%
CC1CCCCN1CCNC(=O)CCc1nnc2n(Cc3ccc(F)cc3)c(=O)c3ccccc3n12 (stereo not given) | 4.47 | – | -9.89 | 0.568 | 0%
Cc1ccc2c(c1)c(=O)[nH]c1c(C(=O)NCc3ccc4c(c3)OCO4)sc(=S)n12 | -32.7 | 17.1 µM (active) | -60.7 | -35.6 | –
COc1cccc(CNC(=O)c2sc(=S)n3c2[nH]c(=O)c2cc4c(cc23)OCO4)c1 | -25.7 | 42.9 µM (active) | -43.7 | -28 | –
O=C(NCc1cccc(Cl)c1)c1sc(=S)n2c1[nH]c(=O)c1cc3c(cc12)OCO3 | -21.3 | 27.1 µM (active) | -63.2 | -39.9 | –
CC(=O)Nc1cccc(-c2cc3c(cn2)CN(Cc2ccccc2)CCN3)c1 | -2.16 | – | -13 | -14.8 | 0.249% [at 85.7 µM]
COc1ccccc1CNC(=O)C1(C)Cn2c(cc3ccccc32)C(=O)N1Cc1ccc(OC)c(OC)c1 (stereo not given) | 0 | – | -60.4 | -1.32 | 0%
CCOc1c(CN(C)C(=O)Cn2cccc(OC)c2=O)cccc1OC | 0.499 | – | -3.91 | 0.0949 | -5.47%
Cc1noc(C)c1-c1cnc(Nc2ccncc2)c2c1CCO2 | 0.912 | – | -6.04 | 2.25 | 1.39% [at 85.7 µM]
COc1ccc(N2C(=O)c3ccc(-c4ccco4)n3CC2(C)C(=O)NCc2ccccc2)cc1OC (stereo not given) | -7.65 | – | -17.5 | -3.81 | -2.41%
Cn1cc(CN2CCCC(COc3ccccc3C(=O)N3CCCCC3)C2)c2ccccc21 (stereo not given) | 6.44 | – | 4.53 | 3.6 | 7.22%
Cn1c(COc2cccc(CN3CCCC3)c2Cl)nnc1C1CC(N)C1 (stereo not given) | 0.772 | – | -2.09 | -1.62 | -2.28%
CCCC1c2cccn2CCN1C(=O)Nc1cc(Cl)ccc1C (stereo not given) | 1.08 | inactive | -4.96 | -0.621 | –
CCc1cccc(NC(=O)Cn2c(=O)oc3cc(S(=O)(=O)N4CC(C)CC(C)C4)ccc32)c1 (stereo not given) | 3.4 | – | -6.52 | -59.2 | 0%
COc1ccc(CCNC(=O)c2ccc3c(=O)nc4c(-c5ccccc5)n[nH]n4c3c2)cc1OC | -11.8 | 0.0961 µM (active) | -10.5 | -12.5 | –
CCCn1c(C)cnc1CC1CCN(C(=O)NCc2ccc(OC)cc2)C1 (stereo not given) | -4.22 | – | -3.34 | -1.44 | 6.2%
CN1CCCC2(C1)CN(C)c1ccc(C(=O)NCC3CCCCC3)cc12 (stereo not given) | 1.14 | – | -10.6 | -0.542 | -0.167% [at 85.7 µM]

Compound | activity [1] [%] | Potency [2] | activity [3] [%] | activity [4] [%] | activity change, negative = inhibition [2]
CC1(C(=O)NC2CCCCCC2)Cn2c(cc3occc32)C(=O)N1Cc1ccc2c(c1)OCO2 (stereo not given) | -5.04 | inactive | -18 | -10.8 | –
c1ccc(CN2CCNc3cnc(Nc4ccc(N5CCOCC5)cc4)cc3C2)cc1 | -14.6 | – | -15 | -10.3 | -9.27% [at 85.7 µM]
COc1ccc(CCNc2nc3c(S(=O)(=O)c4ccccc4)nnn3c3ccccc23)cc1OC | -10.7 | – | -17.5 | -12.4 | -7.04%
CN1CCN(C)c2cnc(-c3cnn(Cc4ccccc4)c3)cc2C1 | 6.86 | – | 6.62 | 8.78 | 5.27% [at 85.7 µM]
CCNc1nc2c(s1)C(c1cccc(F)c1)CC(=O)N2 (stereo not given) | -12.6 | 42.9 µM (active) | -25 | -19.2 | –
Cc1cc2c(cc3n2CC(C)(C(=O)NC2CCCCCCC2)N(Cc2ccco2)C3=O)o1 (stereo not given) | -1.76 | – | -37.5 | -6.55 | 0%
CCNc1nccc(N2CCC(CC(=O)NCC(C)C)CC2)n1 | -2.4 | – | -6.4 | -1.27 | -5.08%
COc1ncccc1-c1cc2c(ccn2CC2CCN([S+](C)(=O)[O-])CC2)c(N2CCOCC2)n1 | -8.55 | – | -94.7 | -10.8 | 1.38%
Cc1ccc(Cn2c(=O)c3ccccc3n3c(CCC(=O)NCCCN4CCC(C)CC4)nnc23)cc1 | 0 | – | -6.98 | 0 | 0%
Cc1cccc(N2CCN(C(=O)CCc3nnc4n(CC(C)C)c(=O)c5ccccc5n34)CC2)c1C | 4.82 | – | -69.8 | 4.08 | 2.51%
CCN(CC)CCNC(=O)CCc1nnc2n(Cc3ccccc3Cl)c(=O)c3ccccc3n12 | -5.86 | – | -14.7 | 2.62 | -1.02%
OCC1(Cc2ccccc2)CCCN(Cc2cn[nH]c2-c2ccc(F)cc2)C1 (stereo not given) | 5.88 | – | 0.855 | 5.69 | 4.38%
CN(CCCNC(=O)CCc1nnc2n(Cc3ccccc3)c(=O)c3ccccc3n12)Cc1ccccc1 | 1.61 | – | -7.26 | -2.41 | 0%
Cc1cnc(CCNC(=O)c2n[nH]c(=O)c3ccccc23)n1C1CCCCC1 | -2.57 | – | -0.405 | -2.34 | 5.31%
Nc1nc(NCc2ccc(Cl)cc2Cl)cc(C2CC(O)C2)n1 (stereo not given) | 1.79 | – | -23.3 | -0.704 | -2.38%
Cc1nccn1CCC1CCN(c2nccc(-c3ccccn3)n2)CC1 | 9.05 | – | 5.85 | 7.66 | 8.46%
CN(CCc1nc2ccc(Cl)cc2[nH]1)c1cc(C2CC(O)C2)nc(N)n1 (stereo not given) | 4.84 | – | -2.79 | 3.63 | 2.73%
CNC(=O)NCCc1ncc(C)n1C1CCCCCCC1 | 1.76 | – | -4.6 | -0.137 | 2.65%
Cc1noc(C)c1[S+](=O)([O-])N1CCn2c(nn(-c3ccc(C(F)(F)F)cc3)c2=O)C1 | -1.02 | – | -3.73 | -10.3 | -1.81%
COC(=O)c1ccc(C)c2c1C1C=CCC1[C@@H](c1ccc(C(=O)O)cc1)N2 (stereo not given in full) | -11.4 | – | -8.29 | -3.22 | -1.6%

Compound | activity [1] [%] | Potency [2] | activity [3] [%] | activity [4] [%] | activity change, negative = inhibition [2]
CC(C)CCN1CC2(CCCN(C(=O)c3ccn(C)c(=O)c3)C2)CCC1=O (stereo not given) | 5.04 | – | 3.97 | 1.77 | 8.37%
CCOc1cc(OCC)c2c(-c3ccccc3)cc(=O)oc2c1 | -64.6 | 15.2 µM (active) | -49.7 | -65.2 | –
Cc1ccc(N(C)S(=O)(=O)c2ccc3c(c2)n(C)c(=O)n3C)cc1 | -6.35 | 0.192 µM (active) | -47 | -7.47 | –
CC(C)Cn1c(=O)c2ccccc2n2c(CCC(=O)N3CCN(c4cccc(Cl)c4)CC3)nnc12 | -1.89 | – | -35.8 | -10.3 | 1.7%
CCC1Oc2ccc(NS(=O)(=O)c3ccc(Cl)cc3)cc2CN(Cc2ccc(F)cc2)C1=O (stereo not given) | -6.43 | – | -24.1 | -6.42 | -14.3%
CC1(C(=O)NC2CCCCC2)Cn2c(c(-n3cccc3)c3ccccc32)C(=O)N1Cc1ccccn1 (stereo not given) | 0 | – | -45.4 | 2.72 | 0%
Cc1cc(-c2cc3c(cn2)N(C)CCN(C)C3)ccn1 | 5.42 | – | 2.35 | 3.56 | 4.1% [at 114 µM]
CC(C)CCn1c(=O)c2ccccc2n2c(CCC(=O)N3CCN(Cc4ccccc4)CC3)nnc12 | 3.34 | – | -63.2 | -0.865 | 0%
COc1ccnc(-c2nnc3ccc(Nc4cc(OC)c(OC)c(OC)c4)nn23)c1 | -13.7 | – | -18 | -25.6 | -8.44% [at 85.7 µM]
O=C(O)c1ccc2c(c1)C1C=CCC1C(c1cccc(F)c1)N2 (stereo not given) | -2.11 | – | 0.825 | -2.83 | 2.71%
CNc1cc(C2CC(NC(=O)COc3ccc(Cl)cc3C)C2)nc(N)n1 (stereo not given) | 7.09 | – | -5.16 | 6.12 | 2.13%
O=C(Nc1ccc2c(N3CCCC3)ncnc2c1)c1cc(F)ccc1Cl | -8.67 | – | -15.4 | -17.8 | -7.52%
CC(C)Cn1c(=O)c2ccccc2n2c(CCC(=O)N3CCN(Cc4ccccc4)CC3)nnc12 | 0.0224 | – | -55.9 | -3.34 | 2.81%
CN(Cc1ccccc1)C1(C(=O)NC2CCC(O)CC2)Cc2ccccc2C1 (stereo not given) | 2.67 | – | 7.08 | 6.38 | 3.98%
COc1ccc(-c2[nH]ncc2CN2CC[C@H]3CC[C@@H](C2)N3)cc1 | 11.4 | – | 10.4 | 7.25 | 7.93%
CC(C)CCNC(=O)c1ccc2c(=O)[nH]c3c(C(=O)NC4CCCC4)sc(=S)n3c2c1 | -37.7 | 27.1 µM (active) | -45.4 | -38.7 | –
CCN(CC)CCCNC(=O)CCCc1nnc2n3nc(-c4ccccc4)nc3c3ccccc3n12 | -3.39 | – | -0.543 | -1.05 | 0%
COCc1cc(NCCCNc2cccnc2)ncn1 | -19.2 | – | -14.1 | -21 | -12.2%
CCCC1c2cccn2CCN1C(=O)NC1(CC(=O)OCC)CCCCC1 (stereo not given) | -3.29 | – | -5.96 | -9.82 | -0.613%
COc1ccc(CN2CCCC(COc3ccccc3C(=O)NC3CC3)C2)c(OC)c1 (stereo not given) | 4.91 | – | 1.02 | 1.19 | 4.18%
